# Screening data as filed in PubChem BioAssay.
# The list is not random: actives were taken first. Their share in the collection is about 1.4%.
# PrPC surface inh: inhibitors of human cell surface prion protein PrPC; P04156; TR-FRET read-out; inhibition, % at 13.8 µM; actives 0.43% (n = 370,000); in the data active = inhibition above about 24%; note: 0% = median of the test wells and 100% = reference compound wells
# FadD28 binding: blocks FadD28 binding to the bisubstrate probe. inhibition, % at 12.5 µM. actives 0.22% (n = 360,000). AID 588549. fluorescence polarization; in the data active = inhibition above about 8.5%, passing the limit was not always enough
# Vc quorum ag: induces V. cholerae light production without autoinducers. V. cholerae BH1578 lux reporter, luminescence, 6 h. activation, % at 18.7 µM. actives 0.16% (n = 350,000). AID 588436; in the data active = activation mostly above about 9.7%, no sharp cut-off
# SSB-PriA inh: inhibitors of Klebsiella pneumoniae PriA binding to SSB C-terminal tail; inhibition, % at 33 µM; AlphaScreen SSBct-PriA binding, biotinylated peptide; actives 0.6% (n = 430,000); AID 1272365; in the data active = inhibition mostly above about 37%, no sharp cut-off; inactive = mostly below about 20%;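 note: plate controls were negative control peptide for no effect and reference peptide for full effect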
# PrP 5UTR inh: inhibition of PrP 5' UTR reporter expression | AID 488862 | inhibition, % (concentration not given with the values) | cell-based PrP 5' UTR mRNA reporter, plate reader | actives 0.35% (n = 340,000); in the data active = inhibition above about 52%; note: 0 = median of the neutral control wells
# Active calls of the source: *; i = inactive; · = no result shown.
SMILES,PrPC surface inh,FadD28 binding,Vc quorum ag,SSB-PriA inh,PrP 5UTR inh
Oc1cccc(C=NNc2ccccn2)c1,6,-4,-1,3,-13
N#Cc1nc(Cc2ccccc2)oc1N1CCCC1,1,0,-2,-2,-21
COc1ccc(C(=O)CN2CCCCC2)cc1,-7,0,i,47*,-39
Ic1ccc(Cn2c(-c3ccc(I)o3)nc3ccccc32)o1,·,·,·,1,·
COc1ccc(NC(=S)Nc2ccc3nccnc3c2)cc1,-27,-1,0,77*,-40
CCOCC(=O)N1CCC(c2nc(C)no2)CC1,·,·,·,-13,·
CS(=O)(=O)N1N=C(c2cccs2)CC1c1ccc2nccnc2c1 (stereo unspecified),·,·,·,62*,·
O=C(Cn1ncccc1=O)N1CCN(c2ccc(-c3ccccn3)nn2)CC1,·,·,·,130*,·
COC(=O)c1ccccc1NC(=O)C1CCCCC1C(=O)O (stereo unspecified),-1,-3,i,5,1
COc1ccc(Nc2nc(Nc3ccc(C)c(C)c3)nc(N3CCOCC3)n2)cc1Cl,·,·,·,3,·
CC(Cc1ccccc1)/[N+]([O-])=C\c1ccc(C(F)(F)F)cc1 (stereo unspecified),0,0,i,46*,-38
O=[N+]([O-])c1ccc(C2CCCCC2=NOCc2ccc(F)cc2)c([N+](=O)[O-])c1 (stereo unspecified),·,·,·,45*,·
O=C(c1ccc(-n2cccc2)cc1)N1CCN(Cc2csc(-c3ccccc3)n2)CC1,·,·,·,29*,·
Oc1cc(Cl)cc2cccnc12,·,·,·,84*,·
Cc1ccccc1NN=Cc1ccc(C#N)cc1,·,·,·,8,·
Cc1ccccc1N=C1NN=C(c2ccccc2F)CS1,7,1,0,39*,-64
O=C(Cc1ccccc1)N1CCN(c2ccc(-n3cccc3)nn2)CC1,·,·,·,-22,·
c1ccc(-c2nnc(-c3ccccn3)nc2-c2ccccc2)cc1,·,·,·,54,·
COc1ccc(C(=O)NCc2ccc(C)cc2)cc1S(=O)(=O)N1CCCc2ccccc21,0,9.9*,i,-4,-21
COc1cc([N+](=O)[O-])cc(C=NNC(=O)c2cc(C)nc3ccccc23)c1O,·,·,·,17,·
O=C(NCCCn1ccnc1)C(=O)NCc1ccccc1Cl,·,·,·,85*,·
CCN(CC)c1ccc(/C=C2\C(=O)c3ccc(C(=O)O)cc3C2=O)cc1,-7,25*,0,0,-50
COc1cc(C=NNC(N)=O)c(Br)cc1OCC(=O)Nc1ccccc1C,·,·,·,0,·
CN1C=CC=C/C1=C(/C#N)c1nc2ccccc2[nH]1,·,·,·,-11,·
CCOc1cc(/C=N/Nc2ccc(S(=O)(=O)Nc3ccccc3C(=O)O)cc2[N+](=O)[O-])cc(Cl)c1O,-8,25*,0,·,·
SMILES,PrPC surface inh,FadD28 binding,Vc quorum ag,SSB-PriA inh,PrP 5UTR inh
O=C(c1ccco1)N1CCN(c2nc(C3CC3)nc3c2nnn3Cc2ccccc2Cl)CC1,1,1,1,1,-9
O=[N+]([O-])c1cc(Cl)cc(C=NNC(=S)Nc2ccc(S(=O)(=O)N3CCOCC3)cc2)c1O,·,·,·,67*,·
S=c1[nH]nc(-c2ccccn2)n1N=Cc1ccccc1,·,·,·,74*,·
CN(Cc1ccccc1)c1oc(COc2ccc(F)cc2)nc1C#N,·,·,·,64*,·
NS(=O)(=O)c1ccc(CCNC(=O)c2cccc(Oc3ccccn3)c2)cc1,·,·,·,-31,·
COc1cccc2sc(N(C)CC(=O)Nc3ccc4cn[nH]c4c3)nc12,·,·,·,-20,·
N#C/C(=C\c1ccc(O)cc1)C(=O)Nc1ccc(Cl)cc1,·,·,·,6,·
O=c1[nH]cc(-c2ccc(Br)cc2)n1Cc1ccccc1,-3,1,0,77*,-18
CCN(CC)c1ccc(Nc2nc(Cl)ncc2Br)cc1,6,-1,-2,41*,·
COc1cc(OC)c(OC)cc1C=NN(C)c1ccccc1,·,·,·,73*,·
O=C(CSc1cccc2cccnc12)Nc1cccc(C(F)(F)F)c1,·,·,·,126*,·
Cc1ccc(S(=O)(=O)Cc2ccc(-c3nc(-c4ccc(C(F)(F)F)cc4)no3)o2)cc1,·,·,·,-17,·
CCN(CC)c1ccc(C=NNC(=O)CN2CCCc3ccccc32)cc1,·,·,·,50*,·
O=C(CCc1ccc(Oc2cc([N+](=O)[O-])cc([N+](=O)[O-])c2)cc1)N1CCCCCC1,-13,1,i,39*,-13
N#Cc1nc(COc2ccc(Br)cc2)oc1N1CCCCC1,·,·,·,104*,·
Oc1c(Cl)cccc1Cc1cc(Cl)cc(Cl)c1O,-5,12*,-1,4,-54
COc1ccc(N/C(C)=C/C(=S)Nc2ccccc2)cc1,3,-3,i,43*,-19
O=C(NC1CCCCCC1)c1ccc2c(=O)nc3c(-c4ccccc4)n[nH]n3c2c1,·,·,·,-18,·
O=C(CSc1nccn1-c1cccc(C(=O)NCc2ccco2)c1)Nc1ccc(Cl)cc1F,·,·,·,37*,·
CC(Cc1ccccn1)NC(=O)c1ccc(OC2CCN(CCc3ccccc3)CC2)cc1 (stereo unspecified),-7,1,i,-5,-35
CC(C)NC(=S)NN=Cc1c[nH]c2ccccc12,·,·,·,19,·
Cc1nnc(NC(=O)CSc2ccc(-c3cccnc3)nn2)s1,6,-5,0,-18,-23
COc1ccc(-c2nc(C#N)c(N3CCC(C)CC3)o2)cc1,-4,-3,1,20,0
O=C(COC(=O)c1ccc(Cl)c(S(=O)(=O)N2CCCCCC2)c1)Nc1ccccc1,-2,62*,0,-1,-31
COc1ccc(CC(=O)NCCc2cc3c(C)ccc(C)c3[nH]c2=O)cc1,·,·,·,-1,·
SMILES,PrPC surface inh,FadD28 binding,Vc quorum ag,SSB-PriA inh,PrP 5UTR inh
CC(C)[C@H](NC(=O)c1cccc(S(=O)(=O)N2CCCC2)c1)c1nc2ccccc2[nH]1,-2,0,·,2,-20
c1ccc(-c2cccc(-c3ccccn3)n2)nc1,·,-3,0,104*,42
O=C(Cc1ccccc1)N1CCCC(c2nnc(-c3ccc4c(c3)OCO4)o2)C1 (stereo unspecified),·,·,·,-7,·
COCCNC(=O)C(=O)Nc1ccc(F)cc1,·,·,·,-13,·
CS/C(=N\S(=O)(=O)c1ccc(N)cc1)NS(=O)(=O)c1cccs1,·,30*,-1,·,4
CC(=O)Nc1cccc(/C(C)=N/Nc2ccc(S(=O)(=O)Nc3ccccc3C(=O)O)cc2[N+](=O)[O-])c1,-8,19*,i,·,8
O=C(N[C@H](c1cccnc1)C1CCOCC1)c1ccc(-c2cccs2)cc1,·,·,·,-3,·
COc1ccc(C=NNC(=O)c2ccoc2C)cc1COc1ccc(Cl)cc1,·,·,·,-9,·
COc1ccc(NC(=O)CN(C)C(=O)CSc2nc3ccccc3s2)cc1,1,-5,20*,-15,11
COC(=O)CCC(=O)OC1(C)C(=O)C2=CN(c3ccc(OC)cc3)C(c3ccc(OC)cc3)=CC2=C(Br)C1=O (stereo unspecified),·,-1,-3,26,-2
COc1ccc(NC(=O)Cc2csc(Nc3cccc(Cl)c3)n2)c(OC)c1,·,·,·,16*,·
CCS(=O)(=O)N1CCCc2ccc(NS(=O)(=O)c3ccc(OC)c(OC)c3)cc21,·,·,·,13,·
N#Cc1nc(-c2ccco2)oc1N1CCN(c2cccc(Cl)c2)CC1,-1,0,i,50*,-3
